Marburg entry: qHTS for Inhibitors of binding or entry into cells for Marburg Virus | Marburg virus pseudotype entry/binding inhibition, cell-based | actives 6.5% (n = 18,000) | Potency, µM (highest dose often 49.2 µM), without a hit: top-dose activity change, negative = inhibition, actives largely listed as inhibitors | AID 720532, 2013
Lassa entry: qHTS for Inhibitors of binding or entry into cells for Lassa Virus; Lassa virus pseudotyped entry inhibition, cell-based qHTS; Potency, µM (top dose mostly 49.2 µM), inactives show at the highest dose activity change, negative = inhibition, usual class: inhibitors; actives 4.1% (n = 18,000)
* hit, by the source's call; ? = inconclusive; nt = no result shown; ! = not active in a repeat; [ ] = dose if it differs, or a comment. Hits are enriched below; roughly 7.1% of the tested compounds scored in any of these assays. Calls follow the shape of the full dose curve; tested in HEK293 cells. % is scaled to controls: 0 for no effect and ±100 for the full control effect; potency is read from the fitted curve at half-maximal effect.

SMILES | Marburg entry | Lassa entry
C[C@H]1CC[C@H]2C(=O)NC[C@H](O)CN2[C@H]1c1ccc(Br)cc1 | -9.5%[8.59 µM] | 10.8%[8.59 µM]
CCN(CC)CCCCNc1ncc2cc(-c3cc(OC)cc(OC)c3)c(NC(=O)NC(C)(C)C)nc2n1 | 1.12µM* | 12.6µM*
CCOC(=O)[C@H](CS)NCCN[C@@H](CS)C(=O)OCC | -18.2% | ?
O=C(CCCN1CCC(O)(c2ccc(Br)cc2)CC1)c1ccc(F)cc1 | ? | -15.9%[17.8 µM]
COCC=CC1=CC2=CC(=O)C(C)(OC(=O)c3cnc4ccccc4n3)C(=O)C2=CN1CCc1c[nH]c2ccccc12 (configuration not stated) | 22.3%[8.59 µM] | -11.3%[8.59 µM]
COC(=O)C1=C(C(=O)OC)[C@@H]2N(C)c3ccccc3[C@@]23C[C@@H](C(=O)OC)N(C(=O)Nc2cccc(C#N)c2)C3=N1 | 27.4%[8.59 µM] | 0.4%[8.59 µM]
O=C(CCCN1CCN(c2ccc(F)cc2)CC1)NC1c2ccccc2CSc2ccccc21 (configuration not stated) | 14.1µM* | -28.7%
CCCCCCCCCCCCSCCOCCO | 17.7% | -13.2%
C=CC1CC2C=CCOP(=S)(O1)O2 (configuration not stated) | -22.6% | 28.6%
COc1ccc2c(c[n+](C)c3c4cc5c(cc4ccc23)OCO5)c1OC | 4.47µM* | 10µM*
COc1ccc(C(=O)c2c(C)n(CCN3CCOCC3)c3ccccc23)cc1 | -14.2% | -27.0%
COC(=O)C[C@@](O)(CCC(C)(C)O)C(=O)O[C@@H]1C(OC)=C[C@]23CCCN2CCc2cc4c(cc2[C@@H]13)OCO4 | 0.1µM* | 0.112µM*
CN(C)CC/C=C1\c2ccccc2Sc2ccc(Cl)cc21 | 11.2µM*! | 28.2µM*!
COC(=O)/C(C)=C\CC12OC(C)(C)C3CC(C=C4C(=O)c5c(OC)c6c(c(CC=C(C)C)c5OC431)OC(C)(CCC=C(C)C)C=C6)C2=O (configuration not stated) | 2.82µM* | 4.47µM*
NCCCCCCNS(=O)(=O)c1cccc2c(Cl)cccc12 | 17.8µM*! | ?
N#Cc1ccc2c(c1)C[C@]1(c3ccsc3)Oc3c(c(=O)oc4ccccc34)[C@H]2O1 | 5.3%[8.59 µM] | 5.3%[8.59 µM]
COc1ccccc1C1(O)CCN(CCCn2c3ccccc3c3ccccc32)CC1 | 3.98µM* | ?
CCCCCC(=O)N1C[C@H](n2cc(-c3ccc(F)cc3)nn2)[C@@H](O)C[C@H]1c1ccc(OC)cc1 | ? | -29.9%
CCN1C(N(C)CCOC)=NC(c2cccc(F)c2)C(C(=O)OC)=C1C (configuration not stated) | -24.0%[8.59 µM] | nt
C[C@]12CC[C@@H]3c4ccc(O)cc4C[C@@H](CCCCCCCCCS(=O)CCCC(F)(F)C(F)(F)F)[C@H]3[C@@H]1CC[C@@H]2O (some centres not stated) | -14.2% | 6.31µM*
CCC1CN(CC(=O)N(C)Cc2nc3ccccc3[nH]2)Cc2cc(OC)ccc2O1 (configuration not stated) | -12.8% | -1.9%
CC(C)C1C(=O)N(Cc2cn(CC3CCCCC3)nn2)CCS(=O)(=O)N1Cc1ccc(-c2ccc(F)nc2)cc1 (configuration not stated) | ? | 19.9µM*
COC1=CC23CCCN2CCc2cc4c(cc2C3C1O)OCO4 (configuration not stated) | 3.5% | -4.7%
Cn1ccc2c(C=Cc3ccc(F)cc3)cc3c(c21)C1CCC3C1 (configuration not stated) | -21.4% | -4.1%
C/C1=C2N=C(/C=C3N=C(/C(C)=C4\[N-][C@@](C)([C@@H]5N=C1[C@](C)(CCC(=O)NCC(C)OP(=O)(O)O[C@H]1[C@@H](O)[C@@H](n6cnc7cc(C)c(C)cc76)O[C@@H]1CO)[C@H]5CC(N)=O)[C@@](C)(CC(N)=O)[C@@H]4CCC(N)=O)[C@@](C)(CC(N)=O)[C@@H]\3CCC(N)=O)C(C)(C)[C@@H]/2CCC(N)=O.CC(=O)O.[Co] (some centres not stated) | 2.82µM* | 3.16µM*
SMILES | Marburg entry | Lassa entry
CNCC[C@@H](Oc1ccccc1C)c1ccccc1 | 28.2µM*! | 3.2%
COc1ccc2c(c1)[C@@H](NC(=O)C(F)(F)F)C1CCCCC21c1ccccc1 (some centres not stated) | -4.1%[8.59 µM] | 4.6%[8.59 µM]
CCCCCCN1C[C@H](n2cc(C3CC3)nn2)[C@@H](O)C[C@H]1c1ccc(OC)cc1 | -19.8% | nt
CCCCCCCCNCCS(=O)(=O)NCc1ccccc1OC | ? | -7.8%
CC(C)=CCCC(C)=CCON=C1C[C@@H](O)[C@@H](O)[C@@H]2[C@H]3C(=O)N(Cc4ccc5c(c4)OCO5)C(=O)[C@@H]3CC[C@@H]12 | -43.7%[8.59 µM] | nt
Nc1ccn([C@@H]2O[C@H](CO)[C@@H](O)C2O)c(=O)n1 (some centres not stated) | 5.01µM* | 7.08µM*
C=CCN1c2ccccc2[C@]23CCC(=O)N(CC4CC4)C2=NC(C(=O)OC)=C(C(=O)OC)[C@H]13 | 19.4%[8.59 µM] | -14.5%[8.59 µM]
CCCCC/C=C\C/C=C\C/C=C\C/C=C\CCCCCC(=O)NCCc1ccc(O)c(O)c1 | 23.0% | -0.9%
COC(=O)C1=C(C(=O)OC)[C@@H]2N(CC=C(C)C)c3ccccc3[C@@]23CCC(=O)N(CCc2ccccn2)C3=N1 | 12.0%[8.59 µM] | -28.4%[8.59 µM]
O[C@H]1C[C@H](c2ccc(Cl)cc2)N(Cc2cccs2)C[C@H]1n1cc(C2CC2)nn1 | ? | -5.0%
CCOC(=O)NN=C1C[C@@H](O)[C@@H](O)[C@@H]2[C@H]3C(=O)N(c4ccc(F)cc4F)C(=O)[C@@H]3CC[C@H]12 | -21.5%[8.59 µM] | 9.0%[8.59 µM]
COc1ccc2ccccc2c1CN1CCC2(CCC(CNC(=O)c3ccccc3)O2)CC1 (configuration not stated) | 12.6µM* | -10.7%
CCOC(=O)NN=C1C[C@@H](O)[C@@H](O)[C@@H]2[C@H]3C(=O)N(C[C@@H]4CCCO4)C(=O)[C@@H]3CC[C@H]12 | 5.7%[8.59 µM] | 9.7%[8.59 µM]
C=CCN=C1N[C@@H](c2ccccc2)[C@H](C(=O)OC)[C@@H](C)N1CC | -24.9%[8.59 µM] | 4.7%[8.59 µM]
CC#CCN1C(=O)NC(c2ccccc2)C(C#N)=C1C (configuration not stated) | 23.2%[8.59 µM] | -18.1%[8.59 µM]
COc1ccc([C@]23Cc4cc(C#N)ccc4[C@H](O2)C2=C(CC4(CCCCC4)OC2=O)O3)cc1 | 1.2%[8.59 µM] | -23.3%[8.59 µM]
C=CC[C@@H]1C=C[C@H](ON=C(C)CCN2CCc3nc(CC)c(CC)cc3C2)[C@H](CO)O1 | ? | -29.4%[8.59 µM]
Oc1cccc(-c2c3nc(c(-c4cccc(O)c4)c4ccc([nH]4)c(-c4cccc(O)c4)c4nc(c(-c5cccc(O)c5)c5ccc2[nH]5)CC4)C=C3)c1 | ? | 25.1µM*
C=CCNC(=O)N1C2=NC(C(=O)OC)=C(C(=O)OC)[C@@H]3N(C)c4ccccc4[C@]23C[C@H]1CO | -30.6%[8.59 µM] | 3.9%[8.59 µM]
O=S(=O)(O)c1cc(I)c(O)c2ncccc12 | -19.5% | ?
COC(=O)C(Cc1cc(Br)c(OC)c(Br)c1O)=NO | -16.0%[8.59 µM] | 10.7%[8.59 µM]
CCCC[C@H]1CN2[C@H](c3ccc(Br)cc3)[C@H](C)CC[C@H]2C(=O)O1 | 1.8%[8.59 µM] | 8.2%[8.59 µM]
O=C(Nc1ccccc1)c1cc([N+](=O)[O-])ccc1Cl | ? | -25.2%
CC1=C[C@@H](COc2ccccc2)O[C@@]2(C1)C(=O)N(Cc1ccccc1)c1ccccc12 | ? | 7.4%[8.59 µM]
CCCCN1CCC(CCC(=O)c2cc(Cl)c(N)cc2OC)CC1 | 11.2µM* | 28.2µM*!
COc1ccc2ncn(-c3cc(OC(C)c4ccccc4Cl)c(C(N)=O)s3)c2c1 (configuration not stated) | 0.315µM* | ?
C=CCOC(=O)N[C@H](c1ccccc1)[C@H](C)C=CCC(=O)OC | 9.3%[8.59 µM] | 6.7%[8.59 µM]
CCCCCCCc1cc2ccccc2c2c(C(C)=O)c(-c3ccccc3)c(C(=O)OC)n12 | -16.1%[8.59 µM] | 6.4%[8.59 µM]
N=c1ccn2c(n1)OCC1C2O[C@@H](O)[C@H]1O (some centres not stated) | 14.1µM* | ?
COc1ccc(/C=C/C(=O)O)cc1OC | 11.3% | 35.0%
